# Laboratory results as given in the supplement of paper PMC12350171.
# Where a name gives a salt, the structure may show the parent alone. Unmarked numbers belong to inactive results.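 Rule for the calls: active = AUC significantly below DMSO controls by Student t-fit with adjusted P under 0.01; inactive = not significantly reduced.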
# System: Haemophilus parainfluenzae
# Assay: growth AUC normalised to DMSO control (fraction of control); higher = less growth inhibition, active = hit call of the paper
# Conditions: 20 µM
# Method in brief: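 Pathogens passaged twice anaerobically were inoculated at a starting OD578 of 0.01 into pre-reduced mGAM plates with drug at 20 μM and 1% DMSO, sealed with breathable membranes. Haemophilus parainfluenzae medium was supplemented with hemin and NAD. OD578 was read hourly for 24 h, with three biological replicates. Growth-curve AUC was computed by the trapezoidal rule up to the exponential-to-stationary transition and normalised to DMSO controls on the same plate.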
row,SMILES,growth AUC normalised to DMSO control
1,CC(C)NCC(O)c1cc(O)cc(O)c1 (configuration not stated) [Metaproterenol sulfate],0.99
2,Cc1ccc(Cl)c(Nc2ccccc2C(=O)O)c1Cl [Meclofenamic acid sodium salt monohydrate],0.94
3,O=C(c1ccccc1)c1ccc2n1CCC2C(=O)O (configuration not stated) [Ketorolac tromethamine],0.972
4,CCOc1cc(CC(=O)N[C@@H](CC(C)C)c2ccccc2N2CCCCC2)ccc1C(=O)O [Repaglinide],1.08
5,CCn1cc(C(=O)O)c(=O)c2ccc(C)nc21 [Nalidixic acid sodium salt],0.813 (active)
6,NC(=O)c1ncn([C@@H]2O[C@H](CO)[C@@H](O)[C@H]2O)n1 [Ribavirin],1
7,CN(CCCCCCCCCCN(C)C(=O)Oc1cccc([N+](C)(C)C)c1)C(=O)Oc1cccc([N+](C)(C)C)c1 [Demecarium bromide],0.923
